Measured values from PubChem BioAssay (NCATS).
Records with an inconclusive call do not appear. The source made the active and inactive calls. The call rests on the fitted dose curve; in most records, active means well fitted inhibition curve with a large enough effect; inconclusive means small, poorly fitted or top-dose-only effect; inactive means flat fitted curve, though single readings scatter.

target: Ubiquitin carboxyl-terminal hydrolase 1 (Homo sapiens) (UniProt O94782); assay: Inhibitors of USP1/UAF1: Pilot qHTS (AID 504865); conditions: purified USP1/UAF1, Ub-rhodamine cleavage fluorescence; series mostly up to 114 µM;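 further: rhodamine fluorescence freed from ubiquitin-rhodamine substrate followed over time; top concentration of the series differs between compounds; nearly all actives have a fitted effect of over 35% in size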
Outline: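 USP1/UAF1 complex at 1 nM preincubated 15 min at room temperature with compound, then Ub-Rho substrate added at 150 nM final. Fluorescence (480/540 nm) read kinetically in 50 mM HEPES pH 7.8, 0.5 mM EDTA, 1 mM TCEP, 0.1 mg/ml BSA, 0.01% Tween-20.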

Sequence of Ubiquitin carboxyl-terminal hydrolase 1 (Homo sapiens) (O94782 whole entry, looked up): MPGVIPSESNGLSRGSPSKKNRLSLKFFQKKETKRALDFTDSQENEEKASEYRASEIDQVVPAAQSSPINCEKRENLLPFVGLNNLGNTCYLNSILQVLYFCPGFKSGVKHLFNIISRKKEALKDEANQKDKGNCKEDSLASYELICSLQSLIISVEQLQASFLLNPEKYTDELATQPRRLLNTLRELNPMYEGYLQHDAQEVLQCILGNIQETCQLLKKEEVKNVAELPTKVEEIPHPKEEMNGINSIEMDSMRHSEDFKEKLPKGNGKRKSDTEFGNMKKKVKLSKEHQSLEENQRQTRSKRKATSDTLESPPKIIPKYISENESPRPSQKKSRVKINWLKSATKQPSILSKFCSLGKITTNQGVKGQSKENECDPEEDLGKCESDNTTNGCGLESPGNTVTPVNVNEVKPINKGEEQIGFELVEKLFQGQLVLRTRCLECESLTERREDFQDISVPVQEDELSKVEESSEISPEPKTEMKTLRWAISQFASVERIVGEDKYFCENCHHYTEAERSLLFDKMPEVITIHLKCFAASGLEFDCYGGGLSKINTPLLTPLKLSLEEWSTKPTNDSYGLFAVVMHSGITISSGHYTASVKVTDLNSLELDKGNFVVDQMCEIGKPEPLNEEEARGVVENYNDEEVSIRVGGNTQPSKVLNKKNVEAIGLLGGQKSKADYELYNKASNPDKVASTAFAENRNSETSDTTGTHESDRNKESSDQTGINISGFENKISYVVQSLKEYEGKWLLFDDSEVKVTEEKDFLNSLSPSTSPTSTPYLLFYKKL

Potency, inactive:
COC(=O)CC1C(C)(C)C(OC(C)=O)[C@@]2(O)C=C3C4CC(=O)OC(c5ccoc5)[C@]4(C)CCC3[C@@]1(C)C2=O (stereo not given in full)
CC(=O)OCC(=O)C1CCC2C3CCC4=CC(=O)CC[C@@]4(C)C3CC[C@]12C (stereo not given in full)
CCCCCC1C(=O)CCC1CC(=O)O (stereo not given)
CCC(/C=C/C(C)C1CCC2C3CCC4=CC(=O)CC[C@@]4(C)C3CC[C@@]12C)C(C)C (stereo not given in full)
CC(=O)OC1C[C@@]2(C)C(c3ccoc3)OC(=O)C3O[C@@]32[C@]2(C)C(OC(C)=O)CC3C(C)(C)C(OC(C)=O)CC(OC(C)=O)[C@@]3(C)C12 (stereo not given in full)
Cc1cn(C2CCC(CO)O2)c(=O)[nH]c1=O (stereo not given)
COc1c(O)cc2c(c1O)C1OC(CO)C(O)[C@H](O)[C@H]1OC2=O (stereo not given in full)
COc1ccc2c(c1)OCC(Cc1ccc(OC)c(O)c1)C2=O (stereo not given)
CC(=O)OC1C=C[C@]2(C)C(CC(OC(C)=O)[C@@]3(C)C4=CC(=O)OC(c5ccoc5)[C@]4(C)CCC23)C1(C)C (stereo not given in full)
CC1(C)C(=O)CC[C@@]2(C)C1CC(O)[C@@]1(C)C3=CC(=O)OC(c4ccoc4)[C@]3(C)CCC21 (stereo not given in full)
C/C=C(\C)C(=O)OC1[C@@H]2C=C3C4CC(=O)OC(c5ccoc5)[C@]4(C)CCC3[C@@](C)(C2=O)C(C(O)C(=O)OC)C1(C)C (stereo not given in full)
COc1ccc(C2CC(=O)c3c(O)cc(O[C@H]4OC(COC5OC(C)C(O)C(O)[C@@H]5O)C(O)C(O)C4O)cc3O2)cc1O (stereo not given in full)
CNc1ccccc1C(=O)N1CCc2c([nH]c3ccccc23)C1=O
CON
CC(=O)OC1CC(OC(C)=O)[C@]2(C)C(CC(=O)[C@]3(C)C2CC[C@@]2(C)C(c4ccoc4)OC(=O)C4O[C@@]423)C1(C)C (stereo not given in full)
Cc1ccc2c(c1)CC[C@H]1CC(=O)CC[C@@]21C
COc1ccc(-c2cc(=O)c3c(O)cc(O[C@@H]4OC(COC5OC(C)C(O)C(O)[C@@H]5O)C(O)C(O)C4O)cc3o2)cc1 (stereo not given in full)
CCN(CC)Cc1ccc(Nc2ccnc3cc(Cl)ccc23)cc1O
CCN1CCN(C(=O)NC(C(=O)NC2C(=O)N3C2SC(C)(C)C3C(=O)O)c2ccccc2)C(=O)C1=O (stereo not given)
COc1ccc2c(c1)[C@]1(C)CCC(=O)C[C@H]1CC2
CCCCCC(=O)Cc1cc(O)cc(O)c1C(=O)Oc1cc(CC(=O)CCCCC)c(C(=O)O)c(OC)c1
COc1c(OC)c2occc2c2oc(=O)ccc12
CCCCC(=O)Oc1ccccc1C(=O)O
CC1(O)CC2C(CC1O)C2(C)C (stereo not given)
Nc1nc2c(nc(Sc3ccc(Cl)cc3)n2C2OC(CO)C(O)C2O)c(=O)[nH]1 (stereo not given)
COc1ccc(C2CC(=O)c3c(O)cc(O)cc3O2)cc1O (stereo not given)
C=C(C)C1CC=C(CO)CC1 (stereo not given)
O=C1CC(c2ccc(O)c(O)c2)Oc2cc(O)cc(O)c21 (stereo not given)
COc1ccc(/C=C/C(=O)c2ccc(O)cc2O)cc1OC
COC(=O)CC1C(C)(C)C(=O)C2CC3=C4CC(=O)OC(c5ccoc5)[C@]4(C)CCC3[C@@]1(C)C2=O (stereo not given in full)
C/C=C1\C2C=C(C)C[C@@]1(N)c1ccc(=O)[nH]c1C2
CCOC(=O)CCC(=O)O[C@H]1C(O[C@@H]2C(C)[C@H](O[C@H]3C[C@@](C)(OC)C(O)C(C)O3)C(C)C(=O)OC(CC)[C@@](C)(O)C(O)[C@H](C)C(=O)C(C)C[C@]2(C)O)OC(C)CC1N(C)C (stereo not given in full)
C=C[C@](C)(O)CCC1C(=C)CCC2[C@@](C)(CO)CCC[C@@]12C (stereo not given in full)
COC1(C)CCC2OC2(C)CCC2C1CC2(C)C (stereo not given)
CC(=O)OCCC(C)CCC=C(C)C (stereo not given)
CC(CCC(=O)O)C1CCC2C3CC[C@@H]4CCCC[C@@]4(C)C3CC[C@@]12C (stereo not given in full)
CC1CC[C@@]23CCC4(C)[C@@]5(C)CCC6C(C)(C)C(O)CC[C@@]6(C)C5C=C[C@@]4(OC2=O)C3C1C (stereo not given in full)
CCCc1cc(OC)c2c(c1)OCO2
C=C1C2CC[C@@]3(C)C(c4ccoc4)OC(=O)C[C@@]13OC1CC(=O)C(C)(C)C(C(O)C(=O)OC)[C@]12C (stereo not given in full)
CC(=O)OC1CC2C(C)(C)C(O)CC(O)[C@@]2(C)C2CC[C@@]3(C)C(=CC(=O)OC3c3ccoc3)[C@]12C (stereo not given in full)
